# Only some compounds are listed: those with a hit (about 1.8% of all), similar ones and a draw of the others.
# SSB-PriA inh = inhibitors of Klebsiella pneumoniae PriA binding to SSB C-terminal tail; AlphaScreen SSBct-PriA binding, biotinylated peptide; inhibition, % at 33 µM; 430,000 tested, 0.6% active; AID 1272365; in the data active = inhibition mostly above about 37%, no sharp cut-off; inactive = mostly below about 20%
# PrPC surface inh = reduces human prion protein on the cell surface | 370,000 tested, 0.43% active | AID 720596 | inhibition, % at 13.8 µM | cell surface PrPC, TR-FRET read-out | P04156; in the data active = inhibition above about 24%
# PrP UTR inh = suppresses PrP 5' UTR mRNA reporter expression. cell-based PrP 5' UTR mRNA reporter, plate reader. inhibition, % (concentration not given with the values). 340,000 tested, 0.35% active. AID 488862; in the data active = inhibition above about 52%
# MazEF act = increases E. coli MazEF RNase cleavage of RNA; P0AE70; FAM/BHQ RNA-DNA oligo cleavage fluorescence, 5 h; activation, % at 20 µM; 350,000 tested, 0.32% active; AID 504720; in the data active = activation above about 50%
# PfHsp40 yeast = compounds rescuing yeast from Plasmodium falciparum HSP40 toxicity; 340,000 tested, 0.68% active; AID 504582; S. cerevisiae expressing PfHsp40, growth rescue, ATP luminescence; growth rescue, % at 12.5 µM; in the data active = growth rescue above about 28%, passing the limit was not always enough;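 also: yeast W303a lacking pdr1 and pdr3 grown in galactose medium; growth measured after three days at 30 °C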
# PrPC TRFRET cf = confirmation of inhibitors of cell surface human prion protein | shares compounds with PrPC surface inh | cell surface PrPC level, TR-FRET | inhibition, % at 13.8 µM | 1,500 tested, 65% active | AID 743200; in the data active = inhibition above about 25%
# LD9 cytotox = counter-screen for PrPc inhibitors: cytotoxicity in LD9 cells. shares compounds with PrPC surface inh. luminescence viability. inhibition, % at 13.8 µM. 1,500 tested, 29% active. AID 743201; in the data active = inhibition above about 9.5%
# Hits are given with their value; – = inactive; ? = inconclusive; · = no result given; ! = not active in a repeat.
SMILES,SSB-PriA inh,PrPC surface inh,PrP UTR inh,MazEF act,PfHsp40 yeast,PrPC TRFRET cf,LD9 cytotox
Cc1ccc(C)c(NC(=O)c2nnn(Cc3ccccc3)c2N)c1,–,27.4,–,–,–,–,–
CCn1c(O)c(N=Nc2ccc3ccccc3n2)c2ccccc21,–,–,–,–,–,·,·
O=C(CNS(=O)(=O)c1ccc(Br)cc1)Nc1ccc2c(c1)OCCO2,–,–,–,–,–,·,·
O=C(Nc1ccccc1Cl)N1CCn2c(nc3ccccc32)C1,–,–,–,–,–,·,·
Cn1c(SCc2ccc(Cl)cc2)nnc1-c1ccc2nonc2c1,–,70,–,–,–,–,–
Cc1nc2cc(NC(=O)CN3C(=O)c4ccccc4C3=O)ccc2n1-c1ccccc1,–,·,·,·,·,·,·
COc1ccccc1-c1ccc(SCC(=O)NCc2ccc(Cl)cc2)nn1,–,·,·,·,·,·,·
O=C1/C(=C/c2ccncc2)CC/C1=C\c1ccncc1,–,·,·,·,·,·,·
CCOC(=O)c1c(C)n(CC)c2c1cc(O)c1ccccc12,–,24.7,–,–,–,–,–
Cn1c(=O)c([N+](=O)[O-])c(Cl)c2ccccc21,–,57,–,–,–,50,98
CCOC(=O)c1sc(Nc2nc3c(OC)cccc3s2)cc1C,–,40.0,–,–,–,47.5,–
COc1cnc(-c2ccccn2)nc1Cl,–,·,·,·,·,·,·
O=C(CC12CC3CC(CC(C3)C1)C2)Nc1nc(-c2ccccn2)cs1,–,·,·,·,·,·,·
N#Cc1cccc(C(=O)N2CCCC[C@H](c3ccc(F)cc3)C2)c1,–,·,·,·,·,·,·
O=c1cc(CNc2cc(C(F)(F)F)cc(C(F)(F)F)c2)nc2sccn12,–,28.6,–,–,–,–,–
CCc1nnc(NC(=O)CSc2ncnc3c2cnn3-c2ccc(OC)cc2)s1,–,–,–,–,–,·,·
CCCCn1c(=O)c(C(=O)Nc2ncccc2C)c(O)c2ccccc21,–,–,–,–,?,·,·
Nc1nnc(SCc2nc3scc(-c4ccccc4)c3c(=O)[nH]2)s1,–,26.1,–,–,–,53.5,–
CC(=O)NC(c1ccc2ccccc2c1)c1ccc2cccnc2c1O (centres undefined),–,38.5,–,–,85.0,24.9,30.6
Cc1ccc(-c2n[nH]c(-c3ccccn3)n2)cc1,–,·,·,·,·,·,·
N#Cc1nc(-c2ccccc2F)oc1N1CCCC1,–,–,–,–,–,·,·
N/C(=N\OC(=O)c1ccccc1)c1ccccn1,·,–,–,–,–,·,·
Cc1nc2nc(-c3ccc(F)cc3)cn2nc1C,–,–,–,–,–,·,·
C[C@@H]1CC=C[C@H]2[C@H]1C(=O)N(Cc1ccccc1)[C@H]2c1ccc2ccccc2c1Br,–,41.6,–,–,–,50.3,–
CC(C)C(=O)NC(c1cccc([N+](=O)[O-])c1)c1ccc2cccnc2c1O (centres undefined),–,29.0,–,–,227.7,–,28.1
SMILES,SSB-PriA inh,PrPC surface inh,PrP UTR inh,MazEF act,PfHsp40 yeast,PrPC TRFRET cf,LD9 cytotox
Cc1ccc(-n2ncc3c2CCCC3NC(=O)c2csnn2)cc1C (centres undefined),–,–,–,–,–,·,·
O=C(Nc1ccc2c(c1)OCO2)c1cc(-c2ccc(O)cc2)on1,–,32.0,–,–,–,–,–
Cc1cc(Br)c2nc3c(c(C(=O)O)c2c1)CCCCC3,–,117,–,–,–,132,–
CCN(CC)c1ccc(Nc2nc(N3CCOCC3)c3ccccc3n2)cc1,–,–,–,–,–,·,·
COc1ccccc1-c1csc(/C(C#N)=C2\C=CC=CN2C)n1,70,·,·,·,·,·,·
COc1ccc(Oc2nc(-c3ccccn3)ncc2OC)cc1,–,–,–,–,?,·,·
CCOC(=O)c1c(NC(=O)CSc2nnc(Cc3ccccc3)o2)sc(C(C)=O)c1C,–,27,–,–,–,–,–
CCOC(=O)C1CCN(C(=O)Cn2cc(C(=O)OC)c3ccccc32)CC1,–,–,–,–,–,·,·
CCOC(=O)N1CCN(S(=O)(=O)c2ccc(C(=O)N(CCN(C)C)c3nc4c(C)cccc4s3)cc2)CC1,–,–,–,–,–,·,·
CC(=O)NC(=S)Nc1ccc(NC(=O)COc2ccc(C(C)C)cc2)cc1,–,–,–,–,–,·,·
O=C(NC(=S)NCCO)c1sc2ccccc2c1Cl,–,78,–,–,–,80,–
CCCCC(=O)NC(c1ccc(N(C)C)cc1)c1ccc2cccnc2c1O (centres undefined),–,27.4,–,–,508.7,24.7,16.2

# Screening results: PubChem, several laboratories
